Bioassay records as filed in PubChem.
Shown are actives, neighbours in structure and some others; about 8.3% of the full set was active somewhere.
HCMV inh: blocks human cytomegalovirus replication; HFF cells, HCMV-luciferase reporter, 72 h; active compounds read low; activity change, negative = inhibition, % at 57.5 µM; 4.5% of 410,000 active; AID 1259415; in the data active = activity change below about -60%; inconclusive = no clear call, values can overlap the other calls; inactive = above about -39%
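Luciferase read-out from HCMV-luciferase-infected HFFs (MOI 1 PFU/cell) 72 h post infection at 37C; compounds added after 16 h cell attachment; activity normalized between buffer-only basal and Salinomycin (10uM) inhibitor controls.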
FBPA Giardia inh: Giardia lamblia aldolase inhibition; A8B2U2; purified Giardia FBPA; Potency, µM (highest dose often 59.6 µM), most hits filed as inhibitors; 0.71% of 290,000 active; note: nearly all actives have a fitted effect of over 55% in size
Target sequence (A8B2U2 whole entry, looked up): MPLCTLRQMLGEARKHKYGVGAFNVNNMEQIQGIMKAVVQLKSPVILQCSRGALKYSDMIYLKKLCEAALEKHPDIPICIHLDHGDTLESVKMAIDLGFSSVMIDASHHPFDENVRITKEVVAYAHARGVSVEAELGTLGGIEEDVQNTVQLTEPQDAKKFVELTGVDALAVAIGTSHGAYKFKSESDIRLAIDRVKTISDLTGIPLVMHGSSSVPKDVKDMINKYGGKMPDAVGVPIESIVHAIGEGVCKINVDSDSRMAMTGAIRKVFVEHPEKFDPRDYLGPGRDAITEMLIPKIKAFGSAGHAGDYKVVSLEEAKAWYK
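40 nM FBPA preincubated 10 min at RT with compound (up to 57.5 uM final), then substrate plus GAPDH/TPI/NAD/arsenate coupling and diaphorase/resazurin added. Fluorescence read after 20 min at RT, 525/598 nm.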
MARV entry inh: Marburg virus entry inhibition; Marburg virus pseudotyped entry inhibition, cell reporter; Potency, µM (top dose mostly 37.8 µM), hits mostly inhibitors; 1.8% of 300,000 active; calls by dose curve; tested in HEK293 cells
LASV entry inh: blocks Lassa virus binding to or entry into cells. AID 540256. Lassa virus pseudotype entry inhibition, cell reporter. 1.2% of 300,000 active. Potency, µM (titrated, usually from 37.9 µM), actives largely listed as inhibitors; calls by dose curve; tested in HEK293 cells; note: nearly all actives have a fitted effect of over 50% in size
FMDV antiviral: foot and mouth disease virus antiviral activity | FMDV antiviral cell-based qHTS | Potency, µM (doses to about 57.9 µM), hits mostly inhibitors | AID 1159524 | 1.2% of 410,000 active; calls by dose curve; tested in HEK293T cells; note: read-out not given here; nearly all actives have a fitted effect of over 45% in size
HCV inhibitor: HCV inhibition | Huh7.5.1 HCVcc-Cre infection, luciferase reporter, 44 h | Potency, µM (titrated, usually from 41.8 µM), actives largely listed as inhibitors | 3.4% of 340,000 active | AID 651820
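1,000 cells/well; 4 h culture; + compound; + HCVcc-Cre (~0.5 moi); 44 h; luciferase substrate, RT 15 min; read 15 sec.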
Large screens that a line does not name were inactive; ! = a repeat was not active. Unless noted, calls come from the whole dose curve; as a rule, active = well fitted curve in the direction sought with a large enough effect; inconclusive = small, poorly fitted or top-dose-only effect, or another doubt; inactive = no such curve, though single readings can be large; an effect the other way counts as inactive or inconclusive.

COc1cc(/C=N/O)c(Br)cc1OCC(=O)Nc1ccccc1C	MARV entry inh inconclusive
COc1ccc(CCNC(=O)C(=O)NCC(c2cccs2)S(=O)(=O)c2ccc(F)cc2)cc1 (stereo not drawn)	LASV entry inh inconclusive, FMDV antiviral 40µM (no result: FBPA Giardia inh, MARV entry inh, HCV inhibitor)
COc1cc(C(=O)N/N=C/c2ccc(OC(=O)c3cccc(C)c3)cc2)ccc1O	FMDV antiviral 35µM
COc1ccc2sc(-c3ccc(SC)cc3)c(C#CCO)c2c1	HCV inhibitor 2.8µM (no result: FBPA Giardia inh, MARV entry inh, LASV entry inh)
Cn1cc(CN(C(=O)Nc2ccccc2)C2CCCCC2)c2ccccc21	HCMV inh -105.0, LASV entry inh inconclusive (no result: FBPA Giardia inh, HCV inhibitor)
Cc1ccc(-n2nc(CO)c(C(=O)NCCCc3ccccc3)n2)cc1C	none (no result: FBPA Giardia inh, HCV inhibitor)
CCOC(=O)CSc1nnnn1-c1cc(OC)c(Cl)cc1OC	HCV inhibitor inconclusive
c1ccc(-c2nc(-n3nc4ccccc4n3)nc3ccccc23)cc1	MARV entry inh inconclusive, LASV entry inh inconclusive, HCV inhibitor 14µM
CC1Cc2cc(S(=O)(=O)NCc3ccccc3)ccc2N1C(=O)C1CCC1 (stereo not drawn)	MARV entry inh inconclusive, LASV entry inh inconclusive, HCV inhibitor inconclusive
CC(C)c1ccc(CN2CCN(C(=O)CSc3nnnn3C3CC3)CC2)cc1	HCMV inh -90, FMDV antiviral inconclusive, HCV inhibitor 5.6µM (no result: FBPA Giardia inh, MARV entry inh, LASV entry inh)
CN(C)C=NC(=O)c1cc(C(=O)c2ccc(Cl)cc2)c[nH]1	HCMV inh -63, HCV inhibitor inconclusive
CN(Cc1ccccc1)Cc1nc2c(c(=O)n(C)c(=O)n2C)n1CCc1ccccc1	MARV entry inh inconclusive, HCV inhibitor 35.5µM (no result: FBPA Giardia inh, FMDV antiviral)
Cc1oc(-c2ccccc2NC(=O)C2CCCO2)nc1CNC(=O)c1[nH]c2c(C)ccc(C)c2c1C (stereo not drawn)	none (no result: HCMV inh, FBPA Giardia inh, MARV entry inh, LASV entry inh, HCV inhibitor)
Cc1cc(C)c(S(=O)(=O)c2ccc(Cl)cc2C)c(Cl)n1	FBPA Giardia inh inconclusive, HCV inhibitor inconclusive
COC(=O)c1ccc(Nc2nnc(-c3ccc(C)c(S(=O)(=O)N4CCN(C)CC4)c3)c3ccccc23)cc1	MARV entry inh inconclusive, LASV entry inh inconclusive (no result: FBPA Giardia inh, HCV inhibitor)
CCOc1cc(CNCc2ccncc2)cc(Br)c1OCc1ccccc1F	HCMV inh -70, MARV entry inh inconclusive, LASV entry inh inconclusive, FMDV antiviral inconclusive, HCV inhibitor 7.9µM
Cn1ccc2c(-c3ccc(F)nc3)cc3c(c21)C1CCC3C1 (stereo not drawn)	HCMV inh inconclusive (no result: FBPA Giardia inh, MARV entry inh, LASV entry inh, HCV inhibitor)
COc1ccc(NC(=O)OC[C@@H]2CSCCS(=O)(=O)N2)cc1	LASV entry inh inconclusive (no result: FBPA Giardia inh, MARV entry inh, FMDV antiviral, HCV inhibitor)
O=C(CCc1ccccc1)NCC1(c2ccccc2)CCCC1	MARV entry inh 5.6µM, LASV entry inh inconclusive
CCN(CC)CCNC(=O)c1ccc(NC(=O)c2cccc(S(=O)(=O)N3c4ccccc4CC3C)c2)cc1 (stereo not drawn)	HCV inhibitor 11µM (no result: FBPA Giardia inh, MARV entry inh, LASV entry inh)
Cc1ccc2c(c1)S/C(=C\c1cccc[n+]1C)N2CCO	HCMV inh -97.5, FMDV antiviral inconclusive, HCV inhibitor inconclusive (no result: MARV entry inh, LASV entry inh)
Cc1ccc(C(OCC(O)CN2CCCCC2)c2ccccc2)cc1 (stereo not drawn)	MARV entry inh inconclusive
Cc1ccc(CCNC(=O)c2c[nH]c3ccc(S(=O)(=O)Nc4cccc(C(F)(F)F)c4)cc3c2=O)cc1	HCMV inh inconclusive (no result: FBPA Giardia inh, MARV entry inh, HCV inhibitor)
N#C/C(=C\c1ccc(-c2cc(Cl)ccc2Cl)o1)C(=O)Nc1ccccc1C(=O)O	LASV entry inh inconclusive (no result: FBPA Giardia inh, MARV entry inh, HCV inhibitor)
O=C(Nc1ccc(Cl)cc1)N1CCN(c2ccc3nnc(-c4ccc(F)cc4)n3n2)CC1	HCMV inh -63!, MARV entry inh inconclusive, LASV entry inh inconclusive, HCV inhibitor inconclusive
Cc1ccccc1CN1C[C@@H]2C[C@@H](c3cnc(N4CCOCC4)s3)N3CCC[C@@]23C1=O	HCMV inh -76, HCV inhibitor inconclusive (no result: MARV entry inh, LASV entry inh)
Cc1c(NC(=O)C(C)Sc2nc(N)cc(=O)[nH]2)c(=O)n(-c2ccccc2)n1C (stereo not drawn)	HCMV inh -63 (no result: FBPA Giardia inh, MARV entry inh, LASV entry inh)
Cc1ccc(C)c(N2CCN(C(=O)c3cnn(-c4ccccc4Cl)c3C3CCN(C(=O)OC(C)(C)C)CC3)CC2)c1	LASV entry inh inconclusive, FMDV antiviral inconclusive (no result: FBPA Giardia inh, MARV entry inh, HCV inhibitor)
COc1ccc(-c2ccc(C(c3c(C)[nH][nH]c3=O)c3c(C)[nH][nH]c3=O)o2)c([N+](=O)[O-])c1	FBPA Giardia inh 6.3µM, MARV entry inh inconclusive (no result: FMDV antiviral)
C[C@H](N=C(NC#N)Nc1ccncc1)C(C)(C)C	none (no result: HCMV inh, LASV entry inh, HCV inhibitor)
